# Results reported in PubChem BioAssay (NCI).
# Compounds without any hit were thinned out: in the full panel of roughly 79,000, 15% have a hit. Values without a mark were called inactive. The source made the active and inactive calls. Cut-off read from the data, not from the text of the source: active = growth inhibition above about 70%; inactive = the rest.
# What was measured:
# [1] = NCI Yeast Anticancer Drug Screen. Data for the rad50 strain (AID 155);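 note: 0% = growth of vehicle-only cultures of the same strain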; conditions: S. cerevisiae rad50 strain growth inhibition, stronger effect = higher value
# In short: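 Cells are treated with compound, grown, and their growth is then scored against vehicle-only cultures of the same repair-deficient yeast strain.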
# [2] = NCI Yeast Anticancer Drug Screen. Data for the mec2-1 strain (AID 157); conditions: S. cerevisiae mec2-1 strain, stronger effect = higher value
# In short: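 Growth inhibition is read against vehicle-treated controls after compound exposure of the mec2-1 yeast strain, which is defective in DNA damage repair or cell cycle control.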
# [3] = NCI Yeast Anticancer Drug Screen. Data for the sgs1 mgt1 strain (AID 161);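 note: 0% = growth of cultures given vehicle only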; conditions: S. cerevisiae sgs1 mgt1 strain, stronger effect = higher value
# In short: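 Percent growth inhibition was derived by comparing compound-exposed mutant yeast with vehicle-exposed cultures. The strain carries alterations in DNA damage repair.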
# [4] = NCI Yeast Anticancer Drug Screen. Data for the cln2 rad14 strain (AID 165);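 note: 0% = growth equal to vehicle treated cultures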; conditions: S. cerevisiae cln2 rad14 strain, stronger effect = higher value
# In short: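 Growth inhibition, relative to vehicle-treated controls, is the read-out. The test organism is a yeast strain with defined genetic alterations, cln2 rad14.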
# [5] = NCI Yeast Anticancer Drug Screen. Data for the bub3 strain (AID 167); conditions: S. cerevisiae bub3 mutant strain, stronger effect = higher value
# In short: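 Part of a panel of yeast mutants defective in DNA damage repair or cell cycle regulation. Each strain is grown with compound, and inhibition is calculated relative to solvent-treated cultures.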
# [6] = NCI Yeast Anticancer Drug Screen. Data for the mlh1 rad18 strain (AID 175); conditions: S. cerevisiae mlh1 rad18 strain growth inhibition, stronger effect = higher value
# In short: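 Cells of a genetically altered yeast strain, deficient in DNA damage repair, were treated with compound. Their growth was then compared with that of vehicle-treated cultures to give inhibition.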
# [7] = at 5.0 µM (retest, dose inferred, filed as 0.5)
# [8] = at 50.0 µM (retest, dose inferred, filed as 5.0)
SMILES,"growth inhibition [1, 7] [%]","growth inhibition [1, 8]",growth inhibition ([1]; at 50.0 µM),"growth inhibition [2, 7]","growth inhibition [2, 8]",growth inhibition ([2]; at 50.0 µM),"growth inhibition [3, 7] [%]","growth inhibition [3, 8]",growth inhibition ([3]; at 50.0 µM),"growth inhibition [4, 7]","growth inhibition [4, 8]",growth inhibition ([4]; at 50.0 µM),"growth inhibition [5, 7]","growth inhibition [5, 8]",growth inhibition ([5]; at 50.0 µM),"growth inhibition [6, 7]","growth inhibition [6, 8]",growth inhibition ([6]; at 50.0 µM)
NC(=S)NNCCC(=O)Nc1ccccc1C(F)(F)F,2,3%,-9.75%,-2%,2%,12.2%,3,4%,-1.9%,-3%,7%,6.15%,0%,1%,65.8%,-2%,7%,2.75%
O=c1cc(-c2cccc(OCc3ccccc3)c2)[nH]c2cc3c(cc12)OCO3,19,6%,21.3%,16%,12%,-21.4%,21,16%,17.1%,0%,11%,5.75%,14%,6%,19.9%,22%,10%,-51.5%
CCOC(=O)C1=C(C)NC(C)=C(C(=O)OCC)C1c1c(-c2ccccc2)noc1C,23,84% (active),6.6%,7%,62%,-2.3%,18,69%,2.2%,0%,40%,-3.5%,1%,70% (active),0.85%,2%,61%,11.9%
Nc1ccc2nc(Nc3ccc(F)cc3)cnc2c1,-11,63%,63.5%,-9%,27%,15.4%,-18,36%,56%,17%,49%,28.9%,7%,73% (active),60%,7%,77% (active),65.2%
CCCCCCCCC1OC1CCCCCCCC(=O)OCC1CO1 (configuration not stated),1,-11%,3.45%,1%,-10%,-18.7%,1,-10%,8.9%,5%,5%,29.1%,-3%,-16%,-25.1%,25%,-14%,-40.8%
CCCCOc1ccc(CN2CCOC2=O)cc1,3,8%,38.6%,7%,12%,17.8%,4,4%,10.6%,5%,9%,28.3%,7%,7%,6.3%,0%,3%,55.4%
Cc1c(NC(=O)/C(=N/NC(=S)N=N)C2C(=O)CC(C)(C)CC2=O)c(O)c2ccccc2c1O,14,98% (active),95.3% (active),7%,99% (active),81.2% (active),7,99% (active),84.8% (active),-1%,99% (active),47%,16%,98% (active),90.9% (active),9%,98% (active),93% (active)
CN(CCO)CCn1cnc2c1c(=O)n(C)c(=O)n2C,-7,5%,-36.7%,-8%,9%,-13.9%,7,-2%,1.65%,-15%,-12%,-21.8%,-4%,9%,-7.15%,-11%,-1%,-5.9%
OC1C2CCC1C1C3C=CC(C3)C21 (configuration not stated),1,91% (active),84.8% (active),5%,93% (active),62.2%,11,88% (active),42.4%,-3%,38%,70.2% (active),11%,85% (active),52.1%,-1%,94% (active),83% (active)
CC(=O)O[C@@H]1CC(C)C2CC2C2=C(C(O)OC2O)[C@@H]1C(C)CCC=C(C)C (some centres not stated),19,98% (active),91.9% (active),92% (active),99% (active),93.7% (active),25,98% (active),93% (active),86% (active),98% (active),90% (active),99% (active),98% (active),92.4% (active),78% (active),98% (active),91.5% (active)
Cc1cc(C)nc(CCSS(=O)(=O)O)c1,-4,5%,12.7%,-17%,2%,-0.95%,2,6%,3.35%,-1%,-8%,0.65%,-1%,-6%,40.9%,12%,6%,5.85%
Cc1ccccc1C(=O)c1ccc(O)c2ccccc12,-6,90% (active),99.4% (active),4%,82% (active),94.5% (active),9,94% (active),64.3%,-10%,65%,29.3%,4%,71% (active),55.2%,32%,94% (active),99.4% (active)
Cc1ccc(S(=O)(=O)OCCc2ccc(Cl)cc2)cc1,-10,-21%,-19.6%,-11%,-13%,-10.3%,-6,41%,-10.4%,-15%,-20%,-16.5%,9%,22%,71.2% (active),-14%,-12%,-7.75%
CC(=O)N(C)c1cc(NCc2ccccc2)ccc1OCc1ccccc1,1,96% (active),98.1% (active),12%,95% (active),97.8% (active),2,96% (active),97.7% (active),-60%,24%,79.8% (active),-7%,-65%,95.7% (active),-1%,96% (active),98.3% (active)
c1cnc2c(Oc3nc(Oc4cccc5cccnc45)nc(Oc4cccc5cccnc45)n3)cccc2c1,1,91% (active),94% (active),30%,90% (active),89.9% (active),18,76% (active),94.1% (active),5%,54%,84.2% (active),-2%,92% (active),94% (active),30%,94% (active),91.2% (active)
COc1ccccc1/C=C1\Sc2scc(-c3ccc(O)c(O)c3)[n+]2C1=O,-5,99% (active),98.9% (active),-8%,99% (active),98.9% (active),-11,99% (active),99.3% (active),-7%,99% (active),97.2% (active),-14%,99% (active),98.8% (active),7%,99% (active),99% (active)
NC(=S)c1cccc(C2Nc3ccccc3O2)c1 (configuration not stated),-1,24%,75.1% (active),0%,11%,44%,9,18%,39.1%,0%,30%,37.7%,47%,68%,81.7% (active),37%,61%,76.3% (active)
CNC(=O)N(C1=NCC(C)S1)c1ccc(C)c(C)c1 (configuration not stated),-13,97% (active),63.9%,-21%,98% (active),74.9% (active),-36,95% (active),71.8% (active),-17%,76% (active),57.2%,-22%,98% (active),79.2% (active),-17%,89% (active),69%
Oc1ccc(C2SC(c3ccc(O)cc3)SC(c3ccc(O)cc3)S2)cc1 (configuration not stated),14,98% (active),97.6% (active),-1%,96% (active),99.3% (active),-23,99% (active),99% (active),23%,98% (active),98.4% (active),30%,99% (active),98.1% (active),35%,99% (active),98.8% (active)
